Bioassay records deposited in PubChem by several laboratories.
A selection: hits, their analogues and other compounds. The true share with any hit is near 5.3%.
PostGolgi yeast: phenotypic screen on post-Golgi transport, primary screen | post-Golgi transport phenotypic cell assay | inhibition, % at 10 µM | 98,000 tested, 0.9% active;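 note: yeast cells grown in 1536-well plates; yeast grown about 18 h at 30C before absorbance read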
PostGolgi ctrl: growth inhibition of yeast control strain, primary screen, counter-screen for post-Golgi transport modulator project; inhibition, % at 10 µM; AID 738, 2007; efflux-deficient yeast background strain, growth absorbance A615, 16 h; 98,000 tested, 5% active
MT1-MMP txn act: MT1-MMP promoter reporter activation – cell-based, luciferase luminescence, primary screen; 86,000 tested, 0.16% active; AID 750, 2007; activation factor at 10 µM; HT1080 MT1-MMP promoter luciferase reporter, overnight; stronger effect = higher value;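 active = activation factor of at least 2 for MT1-MMP transcription at 10 µM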
Measles CPE: compounds protecting cells from measles virus cytopathic effect, primary screen, measles RdRp inhibitor project, single point, MLSMR library, absorbance. Measles virus-infected cells, CPE protection. protection (pct of control), % at 4 µM. 140,000 tested, 1.5% active. AID 841, 2007; in the data active = protection mostly above about 24%, no sharp cut-off; inactive = mostly below about 26%
A number is an active result. Cut-off read from the data, not from the text of the source, unless noted: active = inhibition above about 30%; inactive = the rest.

How did Cc1cc(C)cc(NC(=O)Cn2c(-c3ccccc3Cl)nc3ccccc32)c1 do in these assays?
Measles CPE: 35

Results for Cc1cc2oc(=O)cc(CN3CCc4ccccc43)c2cc1Cl ?
PostGolgi yeast: inactive; PostGolgi ctrl: 35.9; MT1-MMP txn act: inactive; Measles CPE: inactive

Results for O=C(CC(NC(=O)C(F)(F)F)c1ccccc1)Nc1nnc(CCc2ccccc2)s1 (configuration not stated) ?
Measles CPE: inactive

Results for CC(=O)c1ccc(Nc2nc(NCCO)nc(OC(C(F)(F)F)C(F)(F)F)n2)cc1 ?
MT1-MMP txn act: inactive; Measles CPE: inactive

What do the screens show for `N#Cc1ccccc1NCc1ccccc1`?
PostGolgi yeast: inactive; PostGolgi ctrl: 32; MT1-MMP txn act: inactive; Measles CPE: inactive

What do the screens show for `O=C(COc1ccccc1)Nc1cccc(-c2nc3cc4ccccc4cc3[nH]2)c1`?
PostGolgi yeast: 45; PostGolgi ctrl: inactive; Measles CPE: inactive

What do the screens show for `CN1CCN(c2nc3ccccc3nc2C(C#N)C(=O)OC2CCCCC2)CC1` (configuration not stated)?
PostGolgi yeast: inactive; PostGolgi ctrl: inactive; MT1-MMP txn act: inactive; Measles CPE: inactive

How did CSc1cccc(NC(=O)Cn2cccc2)c1 do in these assays?
PostGolgi yeast: inactive; PostGolgi ctrl: inactive; MT1-MMP txn act: inactive; Measles CPE: 80

What do the screens show for `CCOC(=O)c1sc(NC(=O)c2cc(-c3ccccc3)nc3ccccc23)c(C#N)c1C`?
PostGolgi yeast: inactive; PostGolgi ctrl: inactive; Measles CPE: inactive

Results for COc1ccc(CN2CCN(c3ncccn3)CC2)c(OC)c1 ?
PostGolgi yeast: inactive; PostGolgi ctrl: 42; MT1-MMP txn act: inactive; Measles CPE: inactive

How did CC(=O)Nc1ccc(S(=O)(=O)Nc2nccc(/C=C/c3ccc(Cl)cc3)n2)cc1 do in these assays?
Measles CPE: inactive

What do the screens show for `CCC(CC)NC(=O)c1cc2c(C)nn(Cc3ccccc3Cl)c2s1`?
PostGolgi yeast: inactive; PostGolgi ctrl: 38; Measles CPE: inactive

Results for O=C(CCN1CCc2ccccc2C1)Nc1ccc(F)cc1 ?
PostGolgi yeast: inactive; PostGolgi ctrl: inactive; MT1-MMP txn act: inactive; Measles CPE: inactive

Results for Cc1ccc(S(=O)(=O)CCc2nc3ccccc3s2)cc1C ?
PostGolgi yeast: inactive; PostGolgi ctrl: inactive; MT1-MMP txn act: inactive; Measles CPE: inactive

What do the screens show for `Cc1nc(N(C)Cc2ccccc2)c2nnn(Cc3ccccc3)c2n1`?
PostGolgi yeast: inactive; PostGolgi ctrl: inactive; MT1-MMP txn act: inactive; Measles CPE: inactive

How did CC(C)(C)C(=O)NC(=S)NCc1ccccc1 do in these assays?
Measles CPE: inactive

What do the screens show for `N#Cc1ccccc1NC(=O)CSc1nnc(-c2ccccc2O)n1-c1ccccc1`?
PostGolgi yeast: inactive; PostGolgi ctrl: inactive; MT1-MMP txn act: inactive; Measles CPE: 17

What do the screens show for `COc1cc(/C=N/N(C)c2ccccc2)ccc1O`?
PostGolgi yeast: inactive; PostGolgi ctrl: inactive; MT1-MMP txn act: inactive; Measles CPE: inactive

Results for O=c1cc(N2CCCCC2)c(-c2ccccc2)nn1Cc1c(Cl)cccc1Cl ?
PostGolgi yeast: inactive; PostGolgi ctrl: 46; Measles CPE: inactive

How did Nc1ccc(N2CCN(C(=O)c3ccco3)CC2)cc1 do in these assays?
PostGolgi yeast: inactive; PostGolgi ctrl: inactive; MT1-MMP txn act: inactive; Measles CPE: 60

What do the screens show for `Cc1sc2nc(C3CC3)nc(SCC(=O)N3c4ccccc4CC3C)c2c1C` (configuration not stated)?
PostGolgi yeast: inactive; PostGolgi ctrl: inactive; Measles CPE: 64

What do the screens show for `Cc1ccccc1Cn1ccc(NC(=O)c2cnn3c(C(F)(F)F)cc(-c4ccco4)nc23)n1`?
PostGolgi yeast: inactive; PostGolgi ctrl: 33; MT1-MMP txn act: inactive; Measles CPE: inactive

Results for CCn1cc(C(=O)NC(=S)Nc2cccc(O)c2)cn1 ?
PostGolgi yeast: inactive; PostGolgi ctrl: inactive; Measles CPE: inactive

How did Cc1ccc(S(=O)(=O)Oc2ccc(/C=C3/N=C(c4ccccc4)OC3=O)cc2)cc1 do in these assays?
Measles CPE: inactive

Results for Cc1cccc(OCCn2c(-c3ccco3)nc3ccccc32)c1 ?
PostGolgi yeast: inactive; PostGolgi ctrl: 30.4; MT1-MMP txn act: inactive; Measles CPE: inactive

What do the screens show for `COc1ccc2c(C)cc(SCc3c(C)noc3C)nc2c1`?
PostGolgi yeast: inactive; PostGolgi ctrl: 32; Measles CPE: inactive

How did O=C(c1ccco1)N(Cc1ccc([N+](=O)[O-])cc1)c1ccc(Br)cc1 do in these assays?
PostGolgi yeast: inactive; PostGolgi ctrl: 45; Measles CPE: inactive

Results for COC(=O)c1ccc(C(NC(=O)OCc2ccccc2)/C(F)=C/[C@@H](C)C(=O)N(C)Cc2cccnc2)cc1 (some centres not stated) ?
MT1-MMP txn act: inactive

How did CN(CC(CC(=O)Nc1nncs1)c1ccccc1)S(=O)(=O)c1ccc(Br)cc1 (configuration not stated) do in these assays?
PostGolgi yeast: inactive; PostGolgi ctrl: inactive; Measles CPE: inactive

How did CCOc1ccccc1-c1nnc(SCC(=O)Nc2ccccc2)o1 do in these assays?
PostGolgi yeast: inactive; PostGolgi ctrl: 43; MT1-MMP txn act: inactive; Measles CPE: inactive

Results for c1ccc(OCCn2c(-c3ccco3)nc3ccccc32)cc1 ?
PostGolgi yeast: inactive; PostGolgi ctrl: inactive; MT1-MMP txn act: inactive; Measles CPE: inactive

Results for Cc1noc(C)c1COC(=O)c1cc2c(C)nn(-c3ccc(F)cc3)c2s1 ?
MT1-MMP txn act: inactive

Results for Cc1cccc(N2CCN(C(=O)c3ccncc3)CC2)c1C ?
PostGolgi yeast: inactive; PostGolgi ctrl: inactive; MT1-MMP txn act: inactive; Measles CPE: inactive

Results for Cc1cccc(OCCCCc2c(C)n[nH]c2C)c1C ?
PostGolgi yeast: inactive; PostGolgi ctrl: 38; MT1-MMP txn act: inactive; Measles CPE: inactive

How did Cc1oc(-c2ccccc2F)nc1CS(=O)(=O)CC(=O)N1CCN(c2ccccc2)CC1 do in these assays?
PostGolgi yeast: inactive; PostGolgi ctrl: 37; Measles CPE: inactive

Results for N/C(Cc1ccc(Cl)cc1Cl)=N\OC(=O)Cc1ccc(Cl)cc1 ?
Measles CPE: inactive

Results for COCn1c(COc2ccc3ccccc3c2)nc2ccccc21 ?
MT1-MMP txn act: 2.3; Measles CPE: inactive

What do the screens show for `COC(=O)c1ccccc1NC(=O)/C=N/O`?
PostGolgi yeast: inactive; PostGolgi ctrl: inactive; MT1-MMP txn act: inactive; Measles CPE: 44

How did O=C1Nc2ccccc2N(O)N1c1cc(-c2ccccc2Cl)no1 do in these assays?
PostGolgi yeast: inactive; PostGolgi ctrl: inactive; MT1-MMP txn act: inactive; Measles CPE: inactive

What do the screens show for `COc1cc(C2NC(=O)NC(C)=C2C(=O)OCc2ccccc2)ccc1O` (configuration not stated)?
MT1-MMP txn act: inactive; Measles CPE: inactive

What do the screens show for `COc1cc(/C=C(/C(=O)c2cccs2)c2nc3ccccc3[nH]2)cc(OC)c1O`?
PostGolgi yeast: inactive; PostGolgi ctrl: inactive; MT1-MMP txn act: inactive; Measles CPE: inactive

Results for CC1CN(C(=O)Nc2ccc3snnc3c2)c2ccccc21 (configuration not stated) ?
PostGolgi yeast: inactive; PostGolgi ctrl: 30; MT1-MMP txn act: inactive; Measles CPE: inactive

What do the screens show for `O=C(CCCCCN1C(=O)c2ccccc2C1=O)Oc1ccc2c3c(c(=O)oc2c1)CCC3`?
Measles CPE: inactive
